Assay outcomes as filed in PubChem BioAssay.
Hits are enriched below; roughly 2.7% of the tested compounds scored in any of these assays.
RXFP1 antagonist – antagonists of human relaxin receptor RXFP1 | activity change, negative = inhibition, % at 57.5 µM | 350,000 tested, 0.59% active | HEK293-RXFP1, relaxin-stimulated cAMP HTRF, 30 min; hits give low values;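 active means activity change of -60% or lower, but not beyond a set lower limit; inconclusive means change between -60% and -40%, or beyond the set limit; inactive means change above -40%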
Akt phos inh – inhibitors of Akt phosphorylation; AID 651550; activity change, % for hits at 50 µM; Neuro2A IGF-stimulated pAkt S473 HTRF, 20 min; hits give low values; 360,000 tested, 0.32% active; in the data active means activity change below about -80%; inconclusive means mostly about -51% to -80%
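Neuro2A cells (4,500/well, DMEM with 0.5% FBS) were treated with compound at a single 50 µM final concentration, stimulated with 6 nM IGF for 20 min at 37 °C, and lysed. Phospho-Akt Ser473 was read by HTRF as 665/615 ratio ×10^4.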
gsp ag – activates gsp, the McCune-Albright syndrome mutation; Potency, µM (highest dose often 76.9 µM), hits mostly activators; gsp mutant cells, cAMP HTRF, 30 min; 340,000 tested, 0.13% active; active means well fitted activation curve with a large enough effect; inconclusive means small, poorly fitted or top-dose-only effect, or another doubt; inactive means no such curve, though single readings can be large or run the other way; cell line not stated here;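 further: phosphodiesterase inhibitor Ro 20-1724 added with compounds to block cAMP breakdown; nearly all actives have a fitted effect of over 60% in size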
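Cells stably selected in G418 were plated at 2000/well, grown 16-24 hr, then given compounds in DMSO with the PDE inhibitor […] (300 uM solution added) for 30 min at 37C; cAMP was read by HTRF.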
gsp antag – antagonizes gsp, the McCune-Albright syndrome mutation. gsp-mutant cells, cAMP HTRF, 30 min. Potency, µM (titrated, usually from 76.9 µM), actives largely listed as inhibitors. 340,000 tested, 0.4% active. AID 624288; calls by dose curve; cell line not stated here;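 further: intracellular cAMP measured with PDE inhibitor Ro 20-1724 present during compound exposure; nearly all actives have a fitted effect of over 65% in size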
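HTRF cAMP measurement after 30 min RT detection following 30 min, 37C compound treatment alongside […] (added as 300 uM solution) in G418-selected cells seeded at 2000/well and grown 16–24 h.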
RXFP1 ag – activates the human relaxin receptor RXFP1; HEK293T-RXFP1 cAMP TR-FRET, 30 min; response scale: percent of porcine relaxin response, buffer zero; Q9HBX9; AID 2676; 370,000 tested, 0.3% active; Potency, µM (titrated, usually from 57.5 µM), actives largely listed as activators; active means well fitted activation curve with a large enough effect; inconclusive means small, poorly fitted or top-dose-only effect; further: nearly all actives have a fitted effect of over 60% in size
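cAMP rise read by TR-FRET after 30 min, 37C compound exposure (up to 58 uM) in RXFP1-transfected HEK293 cells with Ro 20174 present. EC50 from Hill-equation fits, with 29 nM porcine relaxin as 100% and buffer as basal.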
ClpP mod – qHTS Assay for Activators of ClpP; ATP-dependent Clp protease proteolytic subunit (Bacillus subtilis (strain 168)), P80244; purified B. subtilis ClpP, FRET peptide cleavage, 20 min; Potency, µM (highest dose often 57.5 µM); 340,000 tested, 1.9% active; AID 651965, 2013; active means well fitted falling curve with a large enough effect; inconclusive means small, poorly fitted or top-dose-only effect; inactive means no such curve, though single readings can be large or run the other way; further: the source files actives as falling curves though it sought activators and does not explain the sign; nearly all actives have a fitted effect of over 65% in size
Target sequence (P80244 whole entry, looked up): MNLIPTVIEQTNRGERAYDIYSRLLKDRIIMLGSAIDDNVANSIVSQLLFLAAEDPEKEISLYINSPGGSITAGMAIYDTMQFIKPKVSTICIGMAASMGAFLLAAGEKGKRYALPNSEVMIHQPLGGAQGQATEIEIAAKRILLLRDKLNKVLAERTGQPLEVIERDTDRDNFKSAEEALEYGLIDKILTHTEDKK
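ClpP 10 microg/mL final, pH 8 Tris/KCl buffer with BSA, glycerol, Tween-20; compound pinned in; FRET-FV substrate; RT 20 min; Ex320/Em430; ΔFRET vs ADEP 5.8 microM, DMSO, no enzyme.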
Numbers stand for hits; . = inactive; ? = inconclusive; / = not tested or not shown; [ ] = remark or other dose.

SMILES	RXFP1 antagonist	Akt phos inh	gsp ag	gsp antag	RXFP1 ag	ClpP mod
C[C@@H]1CN([C@@H](C)CO)C(=O)CCCn2nncc2CO[C@@H]1CN(C)S(=O)(=O)c1cccs1	.	.	.	/	/	.
CCCN(CC(=O)Nc1cccc(S(N)(=O)=O)c1)CC(=O)Nc1ccc(F)c(F)c1F	.	.	.	.	.	.
Cc1ccc(C)c2[nH]c(=O)c(C(c3nnnn3C3CCCC3)N3CCOCC3)cc12 (configuration not stated)	.	.	.	.	.	25µM
CCOc1ccc(NS(=O)(=O)c2ccc(NC(=S)NC(C)=O)cc2)cc1	-70	.	?	.	.	/
CN(C)S(=O)(=O)Oc1cccc(C(=O)Nc2ccc(Cl)c(Cl)c2)c1	.	.	.	?	.	.
CCCCCCC[n+]1ccc(C)c2ccccc21	/	/	/	/	/	.
Cc1ccc(-c2nnc(-c3ccc(Br)cc3)o2)o1	.	.	.	.	.	32µM
Cc1ccc(S(=O)(=O)c2cn(C)c3cc(N4CCCC4)c(F)cc3c2=O)c(C)c1	.	/	/	/	.	28.2µM
Cc1cc(C)n(-c2ncnc3sc(C)c(C)c23)n1	.	.	.	.	.	32µM
O=C(NCc1ccccc1Br)c1cnc2sc(N3CCCCCC3)nn2c1=O	.	/	/	/	.	?
CC(CC1c2ccccc2CCc2ccccc21)CN(C)C (configuration not stated)	.	/	/	/	/	/
CN1CCc2c(sc3c2C(=O)NC(c2cccs2)N3)C1 (configuration not stated)	.	.	.	.	.	25.1µM
O=C(Nc1ccc(Cl)cc1)Nc1ccc(Cl)c(C(F)(F)F)c1	-92.5	/	/	/	/	/
CCCCN(Cc1cc2cc(OC)ccc2[nH]c1=O)C(=O)c1ccco1	.	-93%	?	.	.	32µM
N#Cc1cc2cc3c(cc2nc1N1CCOCC1)OCO3	.	.	.	.	?	31.6µM
CCOc1ccc(CN2CCN(Cc3ccc4c(c3)c3ccccc3n4CC)CC2)cc1	.	/	/	/	.	20µM
C/C(=N/NC(=O)c1ccncc1)C(=O)O	.	/	/	/	/	/
COc1cc(OC)c(OC)cc1/C=C1\CC(C)C/C(=C\c2cc(OC)c(OC)cc2OC)C1=O (configuration not stated)	.	.	.	?	.	.
Cc1ccc(C)c(C(=O)NCCN(C)C)c1	.	-110%	.	.	.	.
CCc1ccc(C(=O)NNC(=O)OC)cc1	.	.	.[15.4 µM]	.	.	14.1µM
COc1cc(C=NCc2ccccc2)ccc1O	.	.	.	/	/	.
CCN(CC)Cc1c(O)ccc2c(=O)c(Oc3ccccc3OC)c(C)oc12	.	.	?	.	.	.
Cc1c(C(=O)NCc2ccc3c(c2)OCO3)oc2ccc(S(=O)(=O)N3CCCCCC3)cc12	.	-112.3%	.	.	.	.
O=C(CN1C(=O)c2cccnc2Oc2ccc(Cl)cc21)NCCC1=CCCCC1	.	.	.	.	.	.
Cc1ccccc1NC(=O)NCC1CCCO1 (configuration not stated)	.	.	.	.	.	28µM
SMILES	RXFP1 antagonist	Akt phos inh	gsp ag	gsp antag	RXFP1 ag	ClpP mod
CC(C)CNC(=S)N(Cc1ccco1)Cc1cc2cc3c(cc2[nH]c1=O)OCCO3	.	.	.	?	.	31.6µM
CCOC(=O)C1CCCN(Cc2nc(N)nc(Nc3ccccc3)n2)C1 (configuration not stated)	.	-96%	.	.	.	.
O=C(NC12CC3CC(CC(C3)C1)C2)c1ccccc1O	.	.	.	.	.	28µM
COCCNC(=O)c1c[nH]c2ccc(S(=O)(=O)Nc3ccccc3F)cc2c1=O	.	.	.	.	.	.
O=C1c2cccc3cccc(c23)C(=O)N1CC1CCN(CC(O)COCc2ccc3c(c2)OCO3)CC1 (configuration not stated)	.	.	.	.	.	28µM
CCCCNC(=O)C1C(c2ccc(C(F)(F)F)cc2)=Nc2ccccc2N1C(C)=O (configuration not stated)	/	.	/	/	/	.
